Measured values: PubChem BioAssay

Assay: resazurin metabolic signal in HepG2 cells – cell-based, resazurin fluorescence, 24 h, PK04 Diversity Set, profiling panel (AID 1172); note: test concentration not given here
Settings: HepG2 viability, higher = more signal

Compound | z-score
[N-]=[N+]=Nc1ccccc1C[C@]1(C(=O)NCc2ccccc2)COC(c2ccc(OCCCO)cc2)=N1 | -0.85
C=CCNC(=O)[C@H]1[C@@H]2C(=O)O[C@@H](c3ccccc3)[C@@H](c3ccccc3)N2[C@@H](c2ccc(OCCO)cc2)[C@]12C(=O)Nc1ccc(C#CCNC(N)=O)cc12 | -0.598
CCOC(=O)C[C@H]1[C@H](OC(=O)c2ccccc2-c2ccccc2)[C@@H](NC(=O)c2ccc3ccccc3n2)c2cc(OCCCO)ccc2N1C(=O)c1ccccc1 | -0.412
C[C@@H]1ON(c2ccc(I)cc2)[C@H](c2ccc(OC(=O)OC(C)(C)C)cc2)[C@H]1C(=O)N1C(=O)OC[C@H]1Cc1ccccc1 | 1.14
CN1C(=O)[C@@H]2[C@@H](CC(COc3ccccc3)=C([C@H](O)CCc3ccccc3)[C@@H]2CO)C1=O | 0.358
NC(=O)N1C(=O)C2C(C1=O)C1C=C(CCCO)C2C(C2CC2)N1Cc1cccc(OC(F)(F)F)c1 (centres undefined) | -0.807
O=C(N1CCOCC1)[C@@]1(CCS(=O)(=O)c2ccccc2)N=C(c2ccc(OCCCO)cc2)O[C@H]1c1ccccc1 | -0.285
C=C(COC)C(=O)CC[C@H](OC(C)=O)c1ccc(OCCO)cc1 | -0.429
COc1ccc(C(O)C2C=CC3C(=O)N(c4ccccc4)C(=O)C3N2Nc2ccccc2)cc1 (centres undefined) | -0.377
O=C1C2C=CC(C(O)C=Cc3ccc([N+](=O)[O-])cc3)N(Nc3ccccc3)C2C(=O)N1c1ccccc1 (centres undefined) | -0.392
CCN(CC)c1ccc(N2CC=CC34O[C@@H]5C=CCCOC(=O)C5[C@H]3C(=O)N(CCO)[C@@H]4C2=O)cc1 (some centres undefined) | 0.0656
CN1C=C(C(=O)OCCS(C)(=O)=O)C(C(=O)OCCS(C)(=O)=O)=CC(c2ccc(CO)cc2)=CC1c1cccs1 (centres undefined) | 0.0449
C=C(C)C1CCC(C(O)C2C=CC3C(=O)N(C)C(=O)C3N2Nc2cc(OC)c(OC)c(OC)c2)CC1 (centres undefined) | -1.15
O=C1NC(=O)C2C1C=CC(C(O)c1ccccn1)N2Nc1ccc(Cl)cc1Cl (centres undefined) | -1.08
CCCCC=C[C@@H](NC(=O)c1ccccc1)c1ccccc1 | -0.35
C=C(C(=O)CC[C@H](OC(=O)c1ccccc1-c1ccccc1C(=O)O)c1ccccc1OCCO)C(C)C | 0.0659
COCCOC(=O)N1C(=O)[C@@]2(c3cc(C#CCC(C(=O)OC)C(=O)OC)ccc31)[C@H](c1ccc(O)cc1)N1[C@H](c3ccccc3)[C@H](c3ccccc3)OC(=O)[C@H]1[C@@H]2C(=O)NC[C@H](O)c1ccccc1 | 1.78
[N-]=[N+]=NCc1ccccc1[C@@H]1OC(c2ccc(OCCCO)cc2)=N[C@]1(Cc1ccccc1N=[N+]=[N-])C(=O)NCCN1CCOCC1 | -0.591
CN1C(=O)C2C=CC(C(O)c3ccc(I)cc3)N(Nc3ccccc3)C2C1=O (centres undefined) | -1.25
[N-]=[N+]=NCc1ccccc1[C@@H]1OC(c2ccc(OCCCO)cc2)=N[C@]1(Cc1ccccc1)C(=O)NCCN1CCOCC1 | -0.195
CC1(C)C(=O)C(c2ccccc2)=C2CN3C(=O)N(CCc4ccccc4)C(=O)C3(Cc3ccc(C(F)(F)F)cc3)C=C21 (centres undefined) | -0.967
O=C1N(CCS(=O)(=O)c2ccccc2)Cc2ccccc2[C@@H]2OC(c3ccc(OCCCO)cc3)=N[C@]12CCS(=O)(=O)c1ccccc1 | 0.638
CCOC(=O)C[C@H]1[C@H](OC(=O)c2cc3ccccc3oc2=O)[C@@H](NC(=O)c2ccc3ccccc3c2)c2cc(OCCCO)ccc2N1C(=O)Cc1ccc(OC)cc1 | 0.98
CC(C)OC(=O)CC(=O)CC(O)c1ccc([N+](=O)[O-])cc1 (centres undefined) | -0.55
CO[C@H]1O[C@H](CO)[C@@H](OC(=O)CCc2ccccc2)[C@H](OC(=O)c2cc3ccccc3[nH]2)[C@H]1OC(=O)c1cc2ccccc2[nH]1 | -1.4
C=CCNC(=O)[C@@H]1[C@H]2C(=O)O[C@H](c3ccccc3)[C@H](c3ccccc3)N2[C@H](c2ccc(OCCO)cc2)[C@@]12C(=O)N(C(=O)OCCOC)c1ccc(C#CCCO)cc12 | 0.266
COCCOC(=O)N1C(=O)[C@@]2(c3cc(C#CCCO)ccc31)[C@H](C(=O)N1CCCCCCC1)[C@H]1C(=O)O[C@H](c3ccccc3)[C@H](c3ccccc3)N1[C@@H]2c1ccccc1OCCO | -0.0873
COC(=O)[C@@]1(Cc2ccc(F)cc2)[C@H]2c3cc(C(=O)N4CCCC4)n(C)c3C[C@H]2CN1C(=O)c1ccccc1 | 0.0015
COC(=O)[C@@]1(Cc2ccc(F)cc2)[C@H]2c3cc(C(=O)N(C)C)n(Cc4ccc(O)c(OC)c4)c3C[C@H]2CN1C(=O)c1ccccc1 | -0.338
